Source: PubChem
Sampled rows, rich in hits. Any-hit rate of the full collection: about 19%.
HT1080NT lethal – kills 2HG-producing HT-1080-NT fibrosarcoma cells; Potency, µM (series often up to 46.1 µM), for inactives: top-dose activity, negative = less viability, most hits filed as cytotoxic; 360,000 tested, 1.6% active; HT-1080-NT fibrosarcoma viability, CellTiter-Glo ATP luminescence, 48 h;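 further: NT is the 2HG producing partner of a matched IDH1 knockdown line; potency means the concentration at half of the fitted maximal effect; 0% = DMSO-treated cells and -100% = media-only wells without cells; nearly all actives have a fitted effect of over 55% in size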
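Fibrosarcoma NT cells, 750 per well in 5% FBS RPMI, were exposed to compound for 48 hours. Viability: CellTiter-Glo luminescence.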
DT40 TDP1 CPT – growth inhibition of DT40 Tdp1-/-;hTDP1 cells with camptothecin (screen for TDP1 inhibitors); chicken DT40 Tdp1-/-;hTDP1 cells + 20 nM CPT, ATP luminescence, 48 h; 420,000 tested, 12% active; Potency, µM (titrated, usually from 46.2 µM), for inactives: at the top dose activity change, negative = growth inhibition, usual class: inhibitors; further: potency means the concentration at half of the fitted maximal effect; nearly all actives have a fitted effect of over 55% in size
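Cell growth measured by CellTiter-Glo luminescence after a minimum 48 h, 37 C compound exposure with 20 nM CPT in Tdp1-knockout DT40 cells stably expressing hTDP1, seeded 400/well; qHTS titration format.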
ELG1 DNA repair – ELG1-dependent DNA repair inhibition; 330,000 tested, 2.3% active; Potency, µM (highest dose often 46.1 µM), for the others: top-dose activity change, negative = inhibition, hits mostly inhibitors; HEK293T ELG1-luciferase reporter, luminescence, 16 h; DNA damage induced by 5-fluorouridine; further: potency means the concentration at half of the fitted maximal effect; nearly all actives have a fitted effect of over 55% in size
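Step one: seed 2,000 cells per well. Step two: pin-transfer compound or DMSO alongside 5-fluorouridine. Step three: incubate 16 hr, 37 °C, 5% CO2. Step four: add ONE-Glo, wait 30 min, read luminescence.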
DT40 TDP1 no CPT – qHTS for Inhibitors of human tyrosyl-DNA phosphodiesterase 1 (TDP1): qHTS in cells in absence of CPT | DT40 Tdp1-/- hTDP1 cells, no CPT, ATP luminescence, 48 h | Potency, µM (titrated, usually from 46.2 µM), for inactives: at the highest dose activity change, negative = growth inhibition, actives largely listed as inhibitors | 420,000 tested, 15% active | AID 686978, 2013; further: potency means the concentration at half of the fitted maximal effect; nearly all actives have a fitted effect of over 55% in size
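Stably hTDP1-transfected Tdp1-null chicken DT40 cells were treated with library compounds minus camptothecin and grown for at least 48 hr at 37 °C, after which cellular ATP was quantified by luminescence.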
IL-1B inflam inh – blocks inflammasome-driven IL-1 beta release; activity change, % at 57.5 µM; 360,000 tested, 4.7% active; THP-1 LPS/ATP IL-1B secretion, AlphaLISA, 16 h; active compounds read low; AID 743279; in the data active means activity change below about -50%; inconclusive means mostly about -30% to -49%
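Secreted IL-1B measured by AlphaLISA bead assay after 16 h compound exposure of THP-1 cells; compounds (final up to 57.5 uM) added 1 h before LPS (250 ng/mL) and ATP (1.25 mM) stimulation; lower signal means less secretion.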
HT1080 IDH1KD tx – toxicity to HT-1080 IDH1 knockdown cells (counter line); HT-1080 IDH1 knockdown viability, ATP luminescence, 48 h; Potency, µM (titrated, usually from 46.1 µM), for inactives: at the highest dose activity, negative = toxicity, usual class: cytotoxic; 360,000 tested, 2% active; AID 686971;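 further: potency means the concentration at half of the fitted maximal effect; 0% = DMSO wells and -100% = cell-free medium wells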
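Luminescent ATP read-out (CellTiter-Glo, 10 min at room temperature) after 48 h compound exposure at 37 °C gave viability of IDH1-knockdown HT-1080 cells. Activity was normalised to DMSO and cell-free wells, then fitted as concentration-response curves.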
Active calls of the source: *; ? = inconclusive; / = no result given. Unless noted, the call rests on the fitted dose curve; in most records, active means well fitted curve in the direction sought with a large enough effect; inconclusive means small, poorly fitted or top-dose-only effect, or another doubt; inactive means no such curve, though single readings can be large; an effect the other way counts as inactive or inconclusive. Unless noted, on the % scale 0 is the no-effect control and ±100 the full control effect.

SMILES	HT1080NT lethal	DT40 TDP1 CPT	ELG1 DNA repair	DT40 TDP1 no CPT	IL-1B inflam inh	HT1080 IDH1KD tx
Cc1cc(C(=O)N/N=C/c2ccc(-c3cccc(Cl)c3Cl)o2)n[nH]1	-5.6%	?	?	?	22.1	-10.6%
Cc1cnc(-n2ncc(C(=O)NCCN3CCOCC3)c2C(C)C)nc1-c1ccc(F)cc1	/	0.5%	/	-19.9%	/	/
OC(c1ccc(F)c(F)c1)c1nc(-c2ccc(Cl)cc2)cs1 (stereo not given)	-17.6%	?	/	16.4µM*	1.3	?
C/C(=N\Nc1nc(C)c(C)s1)c1ccc([N+](=O)[O-])cc1	20.6µM*	?	1.4%	20.6µM*	-87.7*	16.4µM*
CCOc1ccccc1NC(=O)Cn1c(=O)n(-c2ccc(Cl)cc2)c(=O)c2oc3ccccc3c21	/	-15.1%	/	-13.0%	/	/
CCN(CC)C(=O)C(=O)c1cn(CC(=O)N2CCc3ccccc3C2)c2ccccc12	-1.8%	?	-22.0%	?	-10.5	-1.5%
O=C(Nc1ccccc1C(=O)N1CCOCC1)c1ccc(Br)cc1	5.6%	11.2%	-0.3%	0.7%	-6.9	6.2%
CSc1c(CC(=O)Nc2ccccc2)n(C)c2ccccc12	-21.6%	14.6µM*	?	?	18.2	-26.5%
Cc1ccc(/C=N/Nc2ccc(C(=O)O)cc2)o1	0.7%	-6.8%	?	-2.2%	37.7	-10.8%
COc1ccc(CN2C(=O)c3cccnc3C2=O)cc1S(=O)(=O)N(C)c1ccc(C)cc1	20.2%	-13.6%	20.5%	11.3%	-0.3	2.5%
Cc1ccc(/C=C2\SC(=S)N(CC(=O)Nc3ncc(Cc4ccccc4Cl)s3)C2=O)cc1	/	/	2.4%	/	/	/
CCOC(=O)c1[nH]c(C)c(CCC(=O)NCc2ccc(OC)cc2)c1C	/	-2.1%	/	-26.6%	/	/
CCOc1ccc(C(=O)Nc2ccc3[nH]ncc3c2)cc1	-28.9%	?	?	0.4%	-5.7	-26.3%
O=C(c1ccc(Cl)cc1)C1CCCN(C(=O)/C=C/c2ccccn2)C1 (stereo not given)	6.1%	23.1µM*	?	20.6µM*	-8.1	-0.1%
O=C(O)c1ccc(Cn2cc(/C=C\[N+](=O)[O-])c3ccccc32)o1	-0.4%	-4.0%	2.8%	-0.9%	12.2	-1.8%
Cc1ccc(N=Cc2ccc(O)cc2O)cc1F	-9.9%	?	3.8%	20.6µM*	-15.8	5.1%
O=C1OC(c2ccc3ccccc3c2O)(c2ccc3ccccc3c2O)c2ccccc21	-0.3%	5.8µM*	/	5.17µM*	-50.7*	?
CN(C)c1cccc(-c2nnc(SCC(=O)NCc3ccco3)n2C)c1	/	-9.7%	/	0.1%	/	/
CCN(CC)C(=S)Sc1c(-c2ccccc2)c2cc(Cl)ccc2[nH]c1=O	-16.8%	2.31µM*	-9.9%	?	-61.3*	?
O=C(NC1CCN(S(=O)(=O)c2ccccc2F)CC1)c1cccnc1	5.9%	-6.6%	-5.5%	-3.5%	16.6	3.8%
Cc1ccc(-c2nc(CS(=O)CC(=O)NCc3ccc(F)cc3)c(C)o2)cc1 (stereo not given)	10.3%	-9.9%	8.8%	-28.9%	-11.1	6.0%
COc1ccccc1-c1noc2c1C(=O)N(Cc1cn(-c3ccccc3OC)nn1)CC2	7.3%	?	/	18.4µM*	61.3	-9.7%
O=C(O)C(=O)/C(=C\c1cccc2ccccc12)c1ccc2ccccc2n1	?	?	-14.3%	18.4µM*	16.6	?
CCN1CCN(S(=O)(=O)c2ccc(OC)c(NC(=O)c3ccccc3F)c2)CC1	-1.7%	?	-3.2%	?	-0.9	0.2%
OCC1OC(n2cnc3c(NO)ncnc32)C(O)C1O (stereo not given)	/	0.891µM*	/	5.01µM*	/	/
Cc1c(C=C(C#N)c2ccc([N+](=O)[O-])cc2)c(=O)n(-c2ccccc2)n1C	0.4%	?	/	?	-6.4	-2.3%
CS(=O)(=O)N1CCc2cc(C(=O)N3CCOCC3)ccc21	12.6%	-0.8%	?	7.3%	-1.4	7.1%
